Laboratory results taken from PubChem BioAssay (NCATS).
Inconclusive results are not listed. A number with no mark means an inactive call. The source made the active and inactive calls. Calls come from the whole dose curve; as a rule, active = well fitted cell-killing curve with a large enough effect; inconclusive = small, poorly fitted or top-dose-only effect, or effect the other way; inactive = no such curve, though single readings can be large or run the other way.

Experiment: qHTS of pediatric cancer cell lines to identify multiple opportunities for drug repurposing: Confirmatory screen for NB1643 cells (AID 1347109); note: nearly all actives have a fitted effect of over 45% in size;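 for activity change, negative = cytotoxic: plate controls were DMSO for no effect and bortezomib for full effect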
Conditions: NB1643 neuroblastoma cell viability; series mostly up to 45.9 µM; activity change, negative = cytotoxic: at the top concentration
Outline: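 Cells (500-1,000/well) in growth media were settled 5 h at 37 degrees C, then given compounds for 48 h. Viability was read as CellTiter-Glo luminescence. Primary runs used MIPE at 11 points (0.78 nM-46 µM) and NPC at 8 points (0.59 nM-46 µM); follow-ups used 11 points.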
Potency is the fitted concentration of half-maximal effect.

SMILES | activity change, negative = cytotoxic | Potency
NC(CO)(CO)CO | 10.3% | 
C[C@]12CCC(=O)C=C1CC[C@H]1[C@@H]3CC[C@](O)(C(=O)CO)[C@@]3(C)C[C@H](O)[C@@]12F | -12.2% | 
C[C@H]1C[C@H]2[C@@H]3CCC4=CC(=O)C=C[C@]4(C)[C@@]3(Cl)[C@@H](O)C[C@]2(C)[C@@]1(O)C(=O)CO | -3.13% | 
CCCC(=O)O[C@]1(C(=O)CO)CC[C@H]2[C@@H]3CCC4=CC(=O)CC[C@]4(C)[C@H]3[C@@H](O)C[C@@]21C | 3.52% | 
C[C@]12C=CC(=O)C=C1[C@@H](F)C[C@@H]1[C@@H]2[C@@H](O)C[C@@]2(C)[C@H]1CC[C@]2(O)C(=O)CO | 5.99% | 
O=C(CCCN1CCC(O)(c2ccc(Br)cc2)CC1)c1ccc(F)cc1 | -25.5% | 
CC(=O)OCC(=O)[C@@]12OC(C)(C)O[C@@H]1C[C@H]1[C@@H]3C[C@H](F)C4=CC(=O)C=C[C@]4(C)[C@@]3(F)[C@@H](O)C[C@@]12C | -41.7% | 
CCCCC(=O)O[C@]1(C(=O)CO)CC[C@H]2[C@@H]3CCC4=CC(=O)CC[C@]4(C)[C@H]3[C@@H](O)C[C@@]21C | -29.7% | 
CCC(C(=O)OCCN(CC)CC)c1ccccc1 (configuration not stated) | -7.46% | 
C=C1C[C@H]2[C@@H]3C=C(C)C4=CC(=O)CC[C@]4(C)[C@H]3CC[C@]2(C)[C@@]1(OC(C)=O)C(C)=O | -21.6% | 
CC(=O)OCC(=O)[C@@]1(O)[C@H](C)C[C@H]2[C@@H]3CCC4=CC(=O)C=C[C@]4(C)[C@@]3(F)[C@@H](O)C[C@@]21C |  | 20.8 µM (active)
CC(=O)OCC(=O)[C@@]1(O)CC[C@H]2[C@@H]3CCC4=CC(=O)C=C[C@]4(C)[C@H]3[C@@H](O)C[C@@]21C | -5.05% | 
NC(=O)CC[C@@H]1NC(=O)[C@H](Cc2ccccc2)NC(=O)[C@H](Cc2ccc(O)cc2)NC(=O)CCSSC[C@@H](C(=O)N2CCC[C@H]2C(=O)N[C@@H](CCCN=C(N)N)C(=O)NCC(N)=O)NC(=O)[C@H](CC(N)=O)NC1=O | -21.4% | 
CC1(C)O[C@@H]2C[C@H]3[C@@H]4C[C@H](F)C5=CC(=O)CC[C@]5(C)[C@H]4[C@@H](O)C[C@]3(C)[C@]2(C(=O)CO)O1 | -3.64% | 
CC(=O)Oc1ccc(C(c2ccc(OC(C)=O)cc2)c2ccccn2)cc1 | -2.89% | 
C[C@@H]1C[C@H]2[C@@H]3CCC4=CC(=O)C=C[C@]4(C)[C@@]3(F)[C@@H](O)C[C@]2(C)[C@H]1C(=O)CO | -0.917% | 
CN(C)C(=S)SC(=S)N(C)C |  | 9.27 µM (active)
